“And” between values parts separate entries of the source, which are not always exact repeats. Identical values can stand only once. The campaign covered roughly 5,500 compounds. About 2,000 (36%) were called active. Not shown: some 18% with an inconclusive outcome. No stated cut-off is given here; in the data, active means normalized growth mostly below about 0.91 (no sharp cut-off); inconclusive means no clear call, values can overlap the other calls; inactive means mostly above about 0.92. Some of the results follow.
Experiment: chemical genetic growth profiling, strain panel (AID 1159580);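 further: tested at 20 µM; growth read once vehicle control cultures reached saturation at 30 °C; 1 = growth at the plate median or of vehicle wells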
Conditions: S. cerevisiae deletion strains, growth OD

Measured: normalized growth

C#C[C@]1(O)CCC2C3CCc4cc(O)ccc4C3CC[C@@]21C (some centres not stated)
inactive: locus YAL013W, strain DEP1, stronger effect = lower value 1 | locus YAL021C, strain ccr4, stronger effect = lower value 1.06 | locus YAL026C, strain drs2, stronger effect = lower value 0.951 | locus YAL030W, strain snc1, stronger effect = lower value 1.02 | locus YBL061C, strain skt5, stronger effect = lower value 0.998 | locus YBR021W, strain FUR4, stronger effect = lower value 0.94 | locus YBR023C, strain chs3, stronger effect = lower value 0.996 | locus YBR171W, strain sec66, stronger effect = lower value 1.02 | locus YBR229C, strain ROT2, stronger effect = lower value 1.02 | locus YBR231C, strain swc5, stronger effect = lower value 1 | locus YBR279W, strain paf1, stronger effect = lower value 1 | locus YCL011C, strain gbp2, stronger effect = lower value 1.01 | locus YCL016C, strain dcc1, stronger effect = lower value 0.988 | locus YCL029C, strain bik1, stronger effect = lower value 0.942 | locus YCL061C, strain MRC1, stronger effect = lower value 0.968 | locus YCL069W, strain vba3, stronger effect = lower value 1.02 | locus YCR088W, strain abp1, stronger effect = lower value 1.02 | locus YDL005C, strain med2, stronger effect = lower value 1.04 | locus YDL040C, strain nat1, stronger effect = lower value 1.03 | locus YDL074C, strain BRE1, stronger effect = lower value 0.833 | locus YDL101C, strain DUN1, stronger effect = lower value 0.989 | locus YDL185W, strain tfp1, stronger effect = lower value 1.02 | locus YDL192W, strain arf1, stronger effect = lower value 1.01 | locus YDR001C, strain nth1, stronger effect = lower value 1.04 | locus YDR069C, strain doa4, stronger effect = lower value 0.991 | locus YDR101C, strain arx1, stronger effect = lower value 0.956 | locus YDR159W, strain sac3, stronger effect = lower value 0.908 | locus YDR162C, strain NBP2, stronger effect = lower value 0.843 | locus YDR297W, strain sur2, stronger effect = lower value 1.01 | locus YDR318W, strain mcm21, stronger effect = lower value 0.945 | locus YDR334W, strain swr1, stronger effect = lower value 1.05 | locus YDR335W, strain msn5, stronger effect = lower value 0.959 | locus YDR388W, stronger effect = lower value 1.02 | locus YDR502C, strain sam2, stronger effect = lower value 0.93 | locus YEL003W, strain gim4, stronger effect = lower value 0.938 | locus YEL037C, strain rad23, stronger effect = lower value 1.02 | locus YEL061C, strain CIN8 (second series), stronger effect = lower value 1.03 | locus YEL061C, strain CIN8, stronger effect = lower value 1.04 | locus YER015W, strain faa2, stronger effect = lower value 1.01 | locus YER016W, strain bim1, stronger effect = lower value 0.934 | locus YER110C, stronger effect = lower value 1.03 | locus YER111C, strain swi4, stronger effect = lower value 1.06 | locus YER155C, strain BEM2 (second series), stronger effect = lower value 1.07 | locus YER155C, strain BEM2, stronger effect = lower value 1.06 | locus YER167W, strain BCK2, stronger effect = lower value 1 | locus YFR010W, strain ubp6, stronger effect = lower value 1.01 | locus YGL086W, strain mad1, stronger effect = lower value 0.951 | locus YGL167C, strain pmr1, stronger effect = lower value 1.02 | locus YGL173C, strain kem1, stronger effect = lower value 0.904 | locus YGL227W, strain vid30, stronger effect = lower value 1.05 | locus YGL240W, strain doc1, stronger effect = lower value 0.918 | locus YGL248W, strain PDE1, stronger effect = lower value 0.952 | locus YGL253W, strain hxk2, stronger effect = lower value 0.963 | locus YGR078C, strain PAC10, stronger effect = lower value 0.877 | locus YGR135W, strain pre9, stronger effect = lower value 0.949 | locus YHR027C, strain rpn1, stronger effect = lower value 0.981 | locus YHR030C, strain SLT2, stronger effect = lower value 1.02 and 0.96 | locus YHR079C, strain IRE1 (second series), stronger effect = lower value 0.979 | locus YHR079C, strain IRE1, stronger effect = lower value 0.968 | locus YHR094C, strain hxt1, stronger effect = lower value 1.03 | locus YHR129C, strain ARP1, stronger effect = lower value 0.993 | locus YHR142W, strain chs7, stronger effect = lower value 0.946 | locus YHR200W, strain rpn10, stronger effect = lower value 1.01 | locus YIL066C, strain RNR3, stronger effect = lower value 0.913 | locus YIL073C, strain SPO22, stronger effect = lower value 1.01 | locus YIL125W, strain kgd1, stronger effect = lower value 1 | locus YIR030C, strain dcg1, stronger effect = lower value 0.999 | locus YJL092W, strain hpr5, stronger effect = lower value 1.02 | locus YJL095W, strain BCK1 (second series), stronger effect = lower value 1 | locus YJL095W, strain BCK1, stronger effect = lower value 0.861 and 1 | locus YJL115W, strain asf1, stronger effect = lower value 1.05 | locus YJL129C, strain trk1, stronger effect = lower value 0.946 | locus YJL134W, strain LCB3, stronger effect = lower value 1.03 | locus YJL154C, strain vps35, stronger effect = lower value 1.05 | locus YJL164C, strain tpk1, stronger effect = lower value 0.952 | locus YJL166W, strain qcr8, stronger effect = lower value 0.973 | locus YJL168C, strain set2, stronger effect = lower value 1.02 | locus YJL187C, strain SWE1 (second series), stronger effect = lower value 0.931 | locus YJL187C, strain SWE1, stronger effect = lower value 1.02
active: locus YBR009C, strain hhf1, stronger effect = lower value 0.894 | locus YDL035C, strain GPR1, stronger effect = lower value 0.853 | locus YDR137W, strain rgp1, stronger effect = lower value 0.738 | locus YDR195W, strain ref2 1.25 [resistant] | locus YDR392W, strain spt3, stronger effect = lower value 0.617 | locus YGL078C, strain dbp3, stronger effect = lower value 0.904 | locus YGR252W, strain gcn5, stronger effect = lower value 0.653 | locus YHR013C, strain ard1, stronger effect = lower value 1.17 [resistant]

Source: PubChem BioAssay AID1159580 (chemical genetic matrix, 2015)
